Test results: PubChem BioAssay AID1159580 (chemical genetic matrix, 2015)
About 2,000 (36%) of roughly 5,500 compounds were called active. Inconclusive results (about 18%) are left out. Cut-off read from the data, not from the text of the source: active = normalized growth mostly below about 0.91 (no sharp cut-off); inconclusive = no clear call, values can overlap the other calls; inactive = mostly above about 0.92. This is one part of the list.

Test: chemical genetic growth profiling, strain panel (AID 1159580);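 note: tested at 20 µM; growth read once vehicle control cultures reached saturation at 30 °C; 1 = growth at the plate median or of vehicle wells; lower values mean less growth of the strain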
Conditions: S. cerevisiae deletion strains, growth OD

Measured: normalized growth

CC1(C)CC(O)C2(C)CCC3(C)C(=CCC4C5(C)CCC(O)C(C)(CO)C5CCC43C)C2C1 (configuration not stated)
inactive: locus YAL021C, strain ccr4, stronger effect = lower value 1.02 | locus YAL026C, strain drs2, stronger effect = lower value 1.03 | locus YAL030W, strain snc1, stronger effect = lower value 1.02 | locus YBL061C, strain skt5, stronger effect = lower value 1.03 | locus YBR009C, strain hhf1, stronger effect = lower value 1.02 | locus YBR023C, strain chs3, stronger effect = lower value 1.03 | locus YBR171W, strain sec66, stronger effect = lower value 1.03 | locus YBR231C, strain swc5, stronger effect = lower value 1.03 | locus YBR279W, strain paf1, stronger effect = lower value 1.02 | locus YCL011C, strain gbp2, stronger effect = lower value 1.03 | locus YCL016C, strain dcc1, stronger effect = lower value 1.03 | locus YCL061C, strain MRC1, stronger effect = lower value 1.02 | locus YCL069W, strain vba3, stronger effect = lower value 1.03 | locus YCR088W, strain abp1, stronger effect = lower value 1.03 | locus YDL005C, strain med2, stronger effect = lower value 1.03 | locus YDL040C, strain nat1, stronger effect = lower value 1.03 | locus YDR001C, strain nth1, stronger effect = lower value 1.02 | locus YDR069C, strain doa4, stronger effect = lower value 1.04 | locus YDR137W, strain rgp1, stronger effect = lower value 0.956 | locus YDR159W, strain sac3, stronger effect = lower value 1.04 | locus YDR195W, strain ref2 1 | locus YDR297W, strain sur2, stronger effect = lower value 1.02 | locus YDR334W, strain swr1, stronger effect = lower value 1.03 | locus YDR335W, strain msn5, stronger effect = lower value 1.03 | locus YDR392W, strain spt3, stronger effect = lower value 1.03 | locus YEL003W, strain gim4, stronger effect = lower value 1.02 | locus YEL037C, strain rad23, stronger effect = lower value 1.02 | locus YEL061C, strain CIN8 (second series), stronger effect = lower value 1.02 | locus YER015W, strain faa2, stronger effect = lower value 1.02 | locus YER016W, strain bim1, stronger effect = lower value 1.03 | locus YER111C, strain swi4, stronger effect = lower value 1.03 | locus YER155C, strain BEM2 (second series), stronger effect = lower value 1.04 | locus YFR010W, strain ubp6, stronger effect = lower value 1.03 | locus YGL167C, strain pmr1, stronger effect = lower value 1.02 | locus YGL173C, strain kem1, stronger effect = lower value 1.03 | locus YGL227W, strain vid30, stronger effect = lower value 1.03 | locus YGL240W, strain doc1, stronger effect = lower value 1.02 | locus YGL253W, strain hxk2, stronger effect = lower value 1.03 | locus YHR013C, strain ard1, stronger effect = lower value 1.04 | locus YHR027C, strain rpn1, stronger effect = lower value 1.02 | locus YHR142W, strain chs7, stronger effect = lower value 1.03 | locus YJL092W, strain hpr5, stronger effect = lower value 1.03 | locus YJL095W, strain BCK1 (second series), stronger effect = lower value 1.04 | locus YJL115W, strain asf1, stronger effect = lower value 1.04 | locus YJL129C, strain trk1, stronger effect = lower value 1.04 | locus YJL154C, strain vps35, stronger effect = lower value 1.02 | locus YJL164C, strain tpk1, stronger effect = lower value 1.03 | locus YJL166W, strain qcr8, stronger effect = lower value 1.02 | locus YJL187C, strain SWE1, stronger effect = lower value 1.02 | locus YKL160W, strain elf1, stronger effect = lower value 1.02 | locus YKR026C, strain gcn3, stronger effect = lower value 1.04 | locus YKR091W, strain srl3, stronger effect = lower value 1.03 | locus YLL001W, strain dnm1, stronger effect = lower value 1.03 | locus YLL026W, stronger effect = lower value 1.03 | locus YLL041C, strain sdh2, stronger effect = lower value 1.03 | locus YLR027C, strain aat2, stronger effect = lower value 1.03 | locus YLR221C, strain rsa3, stronger effect = lower value 1.02 | locus YLR258W, strain gsy2, stronger effect = lower value 1.04 | locus YLR262C, strain YPT6 (second series), stronger effect = lower value 0.994 | locus YLR320W, strain mms22, stronger effect = lower value 1.04 | locus YLR342W, strain FKS1, stronger effect = lower value 1.02 | locus YLR357W, strain rsc2, stronger effect = lower value 1.02 | locus YLR370C, strain arc18, stronger effect = lower value 1.03 | locus YLR384C, strain iki3, stronger effect = lower value 1.03 | locus YML120C, strain ndi1, stronger effect = lower value 1.04 | locus YMR058W, strain fet3, stronger effect = lower value 1.02 | locus YMR125W, strain sto1, stronger effect = lower value 1.04 | locus YMR129W, stronger effect = lower value 1.02 | locus YMR205C, strain PFK2, stronger effect = lower value 1.03 | locus YMR231W, strain pep5, stronger effect = lower value 1.03 | locus YNL071W, strain lat1, stronger effect = lower value 1.02 | locus YNL209W, strain ssb2, stronger effect = lower value 1.03 | locus YNL248C, strain rpa49, stronger effect = lower value 1.02 | locus YNL322C, strain KRE1 (second series), stronger effect = lower value 1.02 | locus YNR049C, strain mso1, stronger effect = lower value 1.04 | locus YOR001W, strain rrp6, stronger effect = lower value 1.04 | locus YOR070C, strain gyp1, stronger effect = lower value 1.03 | locus YOR080W, strain dia2, stronger effect = lower value 1.03 | locus YOR083W, strain WHI5, stronger effect = lower value 1.02 | locus YOR106W, strain vam3, stronger effect = lower value 1.03 | locus YOR265W, strain rbl2, stronger effect = lower value 1.03 | locus YOR270C, strain vph1, stronger effect = lower value 1.03 | locus YOR290C, strain snf2, stronger effect = lower value 1.03 | locus YPL051W, strain arl3, stronger effect = lower value 1.02 | locus YPL078C, strain atp4, stronger effect = lower value 1.03 | locus YPL106C, strain sse1, stronger effect = lower value 1.05 | locus YPL240C, strain hsp82, stronger effect = lower value 1.03
